{"source": "PubChem BioAssay AID618", "about": "(Sanford-Burnham Center for Chemical Genomics, 2007)", "note": "Among all 87,000 compounds or so, about 540 (0.62%) were called active. No rule for the calls is given here. The sample as a whole holds a higher share of actives than the screen did. Measured potencies and affinities stand elsewhere."}
{"test": "inhibitors of MT1-MMP promoter transcription, cell-based, luciferase reporter, luminescence (AID 618);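 also: actives suppress MT1-MMP promoter-driven transcription so potencies describe inhibitors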", "settings": "MT1-MMP promoter luciferase reporter cells"}
{"smiles": "CCCC(=O)N1CC(=O)Nc2ccc(F)cc2C1c1ccccc1", "note": "(stereo not drawn)", "outcome": "inactive"}
{"smiles": "O=c1[nH]c(CN2CCN(c3ccc([N+](=O)[O-])cc3)CC2)nc2ccsc12", "outcome": "inactive"}
{"smiles": "CCCC(=O)Nc1nnc(-c2cccc(OCC)c2)s1", "outcome": "inactive"}
{"smiles": "O=C(CN1C(=O)C2C3C=CC(C3)C2C1=O)Nc1nc2ccccc2[nH]1", "note": "(stereo not drawn)", "outcome": "inactive"}
{"smiles": "CN(CC(=O)N1CC(=O)N(CCc2ccccc2)C(=O)C1)S(=O)(=O)c1cccc2nsnc12", "outcome": "inactive"}
{"smiles": "CC(=O)c1c(C)[nH]c(C(=O)Nc2ccc(C)cn2)c1C", "outcome": "active"}
{"smiles": "CCn1ncc(Br)c1C(=O)Nc1ccc(F)cc1F", "outcome": "inactive"}
{"smiles": "CCCCc1ccc(-c2ccc(Br)cc2)nc1", "outcome": "inactive"}
{"smiles": "O=S(=O)(Nc1cccc2ncccc12)c1cccs1", "outcome": "active"}
{"smiles": "CS(=O)(=O)c1nc(-c2ccccc2)cc(C(F)(F)F)n1", "outcome": "active"}
{"smiles": "Cc1ccc2oc(-c3ccc(NC(=O)CC(C)C)cc3)nc2c1", "outcome": "inactive"}
{"smiles": "Cc1ccc(-c2csc3ncnc(NCCN4CCOCC4)c23)cc1", "outcome": "inactive"}
{"smiles": "O=C(O)CCCn1c(=O)[nH]c2ccccc2c1=O", "outcome": "inactive"}
{"smiles": "COCCN1C(=O)c2ccccc2C(C(=O)NCCCN2CCCC2)C1c1c[nH]c2ccccc12", "note": "(stereo not drawn)", "outcome": "inactive"}
{"smiles": "Nc1ccnc(C(F)(F)F)c1C(=O)c1ccccc1", "outcome": "inactive"}
{"smiles": "CCn1c(C)nc2cc(-c3nc4n(n3)Cc3ccccc3-4)ccc21", "outcome": "active"}
{"smiles": "O=C(NCCN1CCOCC1)c1ccc(F)cc1", "outcome": "inactive"}
{"smiles": "O=C(OCn1ncc(Br)c(Br)c1=O)c1ccc(F)cc1", "outcome": "active"}
{"smiles": "CCCCCCc1ccc(OCC(=O)O)cc1OCC(=O)O", "outcome": "inactive"}
{"smiles": "Cc1c(NC(=O)c2cc(C(C)C)on2)c(=O)n(-c2ccccc2)n1C", "outcome": "inactive"}
{"smiles": "COc1cc(OC)cc(C(=O)Nn2c(C)nc3ccccc3c2=O)c1", "outcome": "inactive"}
{"smiles": "Cn1c(=O)c2c(nc(N3CCN(Cc4ccccc4)CC3)n2CCSc2ncccn2)n(C)c1=O", "outcome": "inactive"}
{"smiles": "O=C(/C=C/Nc1ccccc1)c1ccccc1", "outcome": "inactive"}
{"smiles": "COc1cccc(C(=O)Nc2ccc(C(=O)O)cc2)c1", "outcome": "inactive"}
{"smiles": "O=C1/C(=C/c2ccccc2)CCCc2ccccc21", "outcome": "inactive"}
{"smiles": "COCCCNC(=O)Cn1nnc(-c2ccccc2NC(=O)c2ccccc2F)n1", "outcome": "inactive"}
{"smiles": "Cc1cc(C(=O)CSc2nnc(-c3ccccc3F)o2)c(C)n1Cc1cccs1", "outcome": "inactive"}
{"smiles": "CCn1c(COc2cccc(C)c2)nnc1SCC(=O)Nc1cccc(C(=O)OC)c1", "outcome": "inactive"}
{"smiles": "Cc1ccc(C(=O)/C=C/Nc2cccc(O)c2)cc1", "outcome": "active"}
{"smiles": "Cc1ccc(NC(=O)NC(=O)N(c2ccccc2)S(C)(=O)=O)cc1", "outcome": "inactive"}
{"smiles": "Nc1nnnn1/N=C/c1cccc(OCc2ccccc2Cl)c1", "outcome": "inactive"}
{"smiles": "O=C(Cn1nc(-c2ccccc2F)ccc1=O)NCc1ccc2c(c1)OCO2", "outcome": "inactive"}
{"smiles": "CN(C)c1ccc(NC(=O)CN2CCC(C(=O)c3ccc(F)cc3)CC2)cc1", "outcome": "inactive"}
{"smiles": "COCCCNC(=O)c1ccc2c(c1)OCO2", "outcome": "inactive"}
{"smiles": "CC(C)CC(=O)Nc1ccc(-c2cn3ccsc3n2)cc1", "outcome": "inactive"}
{"smiles": "Cc1ccc(C(=O)N(c2ccccn2)C(C)c2ccco2)cc1", "note": "(stereo not drawn)", "outcome": "inactive"}
{"smiles": "Cc1ccc2cc(CN(CC3CCCO3)S(=O)(=O)c3c(C)ccc4nsnc34)c(=O)[nH]c2c1", "note": "(stereo not drawn)", "outcome": "inactive"}
{"smiles": "COc1ccc(NS(=O)(=O)Cc2ccccc2Cl)cn1", "outcome": "inactive"}
{"smiles": "CCOC(=O)c1sc(NC(=O)c2cncc(Br)c2)nc1C", "outcome": "inactive"}
{"smiles": "CCOC(=O)C1C(=O)NC(N2CCN(Cc3ccccc3)CC2)=NC1c1ccccc1", "note": "(stereo not drawn)", "outcome": "inactive"}
{"smiles": "Cc1nc(-c2ccccc2)cs1", "outcome": "inactive"}
{"smiles": "COC(=O)c1noc(-c2ccc(C)cc2)n1", "outcome": "inactive"}
{"smiles": "CCOc1ccccc1OCCCC(=O)Nc1ccc(OC)nc1", "outcome": "inactive"}
{"smiles": "Cc1c(C(=O)OC2CCCC2)[nH]c2c1C(=O)CC(c1ccco1)C2", "note": "(stereo not drawn)", "outcome": "active"}
{"smiles": "CC1NC(=O)NC1CCCCC(=O)O", "note": "(stereo not drawn)", "outcome": "inactive"}
{"smiles": "CCSC1=C(C#N)C2(CCCCC2)C(C#N)C(=O)N1", "note": "(stereo not drawn)", "outcome": "inactive"}
{"smiles": "CCN(CC)C(=O)N1CCn2c(nc3ccccc32)C1", "outcome": "inactive"}
{"smiles": "CCOc1ccc(Nc2cc(C)nc(-n3nc(C)cc3C)n2)cc1", "outcome": "inactive"}
{"smiles": "CN1Cc2cc(C(=O)c3cc(Cl)cc(CSc4ncccn4)c3O)cnc2NC1=O", "outcome": "active"}
{"smiles": "O=C(Nc1ccccc1C(=O)NCCCn1ccnc1)c1ccc(Cl)cc1Cl", "outcome": "inactive"}
{"smiles": "Cc1ccc(C(=O)CC(=O)c2cc(Cl)ccc2O)cc1", "outcome": "inactive"}
{"smiles": "CC1CCc2nc(NC(=O)CN3CCOCC3)sc2C1", "note": "(stereo not drawn)", "outcome": "inactive"}
{"smiles": "O=C(c1cccs1)c1no[n+]([O-])c1C(=O)c1cccs1", "outcome": "active"}
{"smiles": "CCCn1nnc(NC(=O)c2cccc(Cl)c2)n1", "outcome": "inactive"}
{"smiles": "Nc1ccc2nc(-c3ccccc3)[nH]c2c1", "outcome": "inactive"}
{"smiles": "COc1ccccc1C(=O)Nc1ccc2c(c1)nc(CN1CCN(C(C)=O)CC1)n2C", "outcome": "inactive"}
{"smiles": "O=C(Nc1ccon1)c1cc2c(s1)CCCCCC2", "outcome": "inactive"}
{"smiles": "CCN(CC)c1ccc2cc(C(=O)Nc3ccc(-n4cnnn4)c(OC)c3)c(=O)oc2c1", "outcome": "inactive"}
{"smiles": "COc1ccc(S(=O)(=O)Nc2cc(Cl)ccc2OC)cc1", "outcome": "active"}
{"smiles": "CCn1c(=O)c2c(nc3n2CC(C)CN3CCc2ccccc2)n(C)c1=O", "note": "(stereo not drawn)", "outcome": "inactive"}
{"smiles": "COc1ccc(C2C(C#N)=C(N)Oc3n[nH]c(-c4ccccn4)c32)c(OC)c1OC", "note": "(stereo not drawn)", "outcome": "inactive"}
{"smiles": "CC1=[N+]([O-])C(N2CCOCC2)C(O)(c2ccccc2)C1", "note": "(stereo not drawn)", "outcome": "inactive"}
{"smiles": "COc1ccccc1NC(=O)COc1ccc(CO)cc1Cl", "outcome": "inactive"}
{"smiles": "Cc1c(C(=O)N2CC(C)OC(C)C2)sc2nc(-c3ccccc3)cn12", "note": "(stereo not drawn)", "outcome": "inactive"}
{"smiles": "Cc1onc(-c2ccccc2Cl)c1-c1nc(-c2ccccn2)no1", "outcome": "inactive"}
{"smiles": "Cc1cc(C)nc(NS(=O)(=O)c2ccc(Br)s2)c1", "outcome": "inactive"}
{"smiles": "COc1ccc(NC(=O)C2C(=O)N(C)C3(C)CC2c2ccccc2O3)cc1", "note": "(stereo not drawn)", "outcome": "inactive"}
{"smiles": "S=C(Nc1ccccn1)c1ccccn1", "outcome": "inactive"}
